# High-throughput results (PubChem)
# Hits are enriched below; roughly 12% of the tested compounds scored in any of these assays.
# Sfp PPTase inh = blocks B. subtilis Sfp PPTase activity; Q9F4F7; Biochemical Sfp PPTase activity, qHTS; Potency, µM, inactives show largest response in the series, negative = inhibition, usual class: inhibitors; 3.5% of 310,000 active;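 also: the enzyme is Sfp with the accession as filed and its product quenches rhodamine fluorescence; 0% = enzyme reaction without inhibitor and -100% = no enzyme wells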
#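 Fluorescence-quenching assay: 15 nM Sfp-PPTase preincubated 15 min at room temperature with compound, then 5 uM rhodamine-CoA and 12.5 uM BHQ-2-labelled YbbR peptide added. Fluorescence (ex 525/em 598 nm) read at start and after 30 min; difference gives rate.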
# HP1b chromo inh = inhibitors of HP1-beta chromodomain binding to methylated histone tails; P83916; AlphaScreen HP1-beta / biotin-H3K9me3 peptide binding; Potency, µM (top dose mostly 114 µM), inactives show at the top dose activity change, negative = inhibition, most hits filed as inhibitors; 0.56% of 390,000 active; AID 540317; also: nearly all actives have a fitted effect of over 70% in size
# Target sequence (P83916 whole entry, looked up): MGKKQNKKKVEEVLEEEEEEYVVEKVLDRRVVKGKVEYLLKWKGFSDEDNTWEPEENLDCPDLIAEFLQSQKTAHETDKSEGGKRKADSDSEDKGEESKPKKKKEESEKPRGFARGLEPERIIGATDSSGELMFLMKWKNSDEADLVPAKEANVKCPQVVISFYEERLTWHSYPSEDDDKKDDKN
#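 Compound inhibition of the preformed complex between 50 nM HP1-beta and 50 nM biotinylated H3K9me3 peptide was read by AlphaScreen. Buffer was PBS pH 7.4 with 0.01% Tween-20. Incubations ran 30 min at room temperature, with 10 ug/mL donor/acceptor beads.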
# G9a block = G9a (human) methyltransferase inhibition | Potency, µM (doses to about 102 µM), for inactives: top-dose activity, negative = inhibition, actives largely listed as inhibitors | G9a H3K9 monomethylation, AlphaScreen, 2 h | 8.8% of 350,000 active | Q96KQ7; also: % is scaled to controls: 0 for no effect and ±100 for the full control effect; nearly all actives have a fitted effect of over 75% in size
# Target sequence (Q96KQ7 913-1193 limits assumed): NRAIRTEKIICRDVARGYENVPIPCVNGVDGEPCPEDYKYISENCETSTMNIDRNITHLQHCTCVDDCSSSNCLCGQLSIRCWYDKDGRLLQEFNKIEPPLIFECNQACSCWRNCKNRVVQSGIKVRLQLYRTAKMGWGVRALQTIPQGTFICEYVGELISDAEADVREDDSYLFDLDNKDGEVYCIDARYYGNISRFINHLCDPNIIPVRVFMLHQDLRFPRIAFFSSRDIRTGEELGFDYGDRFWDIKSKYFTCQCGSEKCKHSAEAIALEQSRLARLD
#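 AlphaScreen read-out: biotin-H3K9 peptide (500 nM) methylation by 20 nM enzyme with 20 uM SAM, 2 h at room temperature after 15 min compound preincubation; anti-monomethyl H3K9 antibody plus donor/acceptor beads, 10 min dark.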
# JMJD2A Tudor inh = inhibitors of human JMJD2A Tudor domain; Potency, µM (series often up to 114 µM), inactives show top-dose activity change, negative = inhibition, actives largely listed as inhibitors; 4.4% of 390,000 active; AID 504339; AlphaScreen JMJD2A-Tudor / H3K4me3 peptide binding; O75164; also: % is scaled to controls: 0 for no effect and ±100 for the full control effect; nearly all actives have a fitted effect of over 50% in size
# BAZ2B inh = BAZ2B (human) inhibition | AlphaScreen BAZ2B-H3K14Ac peptide displacement | Potency, µM (top dose mostly 114 µM), for the others: top-dose activity change, negative = inhibition, most hits filed as inhibitors | 4.4% of 360,000 active; also: % is scaled to controls: 0 for no effect and ±100 for the full control effect; nearly all actives have a fitted effect of over 60% in size
#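 Multi-concentration screen (max 110 uM) measuring displacement of acetylated histone H3 peptide from BAZ2B by AlphaScreen, using 50 nM protein, 50 nM peptide and 10 ug/mL streptavidin donor plus Ni-chelate acceptor beads.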
# Starred values were filed as active, the others as inactive; ? = inconclusive; nt = no result shown; [ ] = another dose, or the depositor's remark. Calls follow the shape of the dose curve; as a rule, active = well fitted curve in the direction sought with a large enough effect; inconclusive = small, poorly fitted or top-dose-only effect, or another doubt; inactive = no such curve, though single readings can be large; an effect the other way counts as inactive or inconclusive. Potency is read from the fitted curve at half-maximal effect.
SMILES,Sfp PPTase inh,HP1b chromo inh,G9a block,JMJD2A Tudor inh,BAZ2B inh
Cc1ccc(NC(=O)c2ccco2)cc1C,11.2%,-6.3%,4.6%[59 µM],-21.4%[11.4 µM],?
CC(C)[C@H](NC(=O)OC(C)(C)C)C(=O)N/N=C/c1ccc2nccnc2c1,20.0%,37.5%,nt,-14.4%,-3.0%
CSc1nsc(SC)c1NC(=O)N1CCCCC1,5.6%,27.7%,44.7µM*,-5.1%,6.1%
CCOC(=O)C1=C(CN2CCCCC2)NC(=O)NC1c1ccc(OC)cc1 (centres undefined),nt,1.5%,-22.0%[59 µM],-5.0%,-9.5%
COC(=O)c1ccc(Oc2coc3cc(OCc4ccc([N+](=O)[O-])cc4)ccc3c2=O)cc1,-5.5%,9.1%,56.2µM*,-25.7%,-23.1%
CCCCCn1c(N)c(-c2nc3ccccc3o2)c2c([N+](=O)[O-])nn(C)c(=O)c21,3.3%,21.0%,-33.6%[59 µM],44.7µM*,?
COc1ccc(-c2[nH]c(-c3ccc(O)cc3)nc2-c2ccccc2)cc1,nt,-22.0%,?,63.1µM*,10µM*
COc1cccc(C(=O)/C=C2\NCCc3cc(OC)c(OC)cc32)c1,3.4%,-20.0%,50.1µM*,?,?
COc1cc(NC(=S)NCc2ccc(S(N)(=O)=O)cc2)c(OC)cc1Cl,-22.5%,?,35.5µM*,-22.6%,?
CCc1c(CN2CCN(c3ccc(F)cc3)CC2)csc1C,nt,24.7%,?,-33.7%,-26.6%
Cc1cc2nnc(SC(C)C#N)n2c2ccccc12 (centres undefined),-4.9%,2.6%,3.16µM*,10µM*,6.4%
O=C(CCN1C(=O)/C(=C\c2ccccc2)SC1=S)N1CCCCC1,3.5%,-13.0%,-11.5%[59 µM],-22.6%,-10.3%
CN(C)c1ccc(/C=N/n2c(-c3cccnc3)n[nH]c2=S)cc1,-8.3%,7.4%,3.16µM*,5.01µM*,?
COc1ccc(NC(=O)C2CCOC(C)(C)C2)cc1 (centres undefined),8.2%,2.4%,nt,-14.9%,-1.6%
Cc1cccc(C)c1N1C(=O)[C@@H]2C(c3ccccc3Cl)=NO[C@@H]2C1=O,8.4%,5.5%,50.1µM*,-10.1%,-1.7%
O=C1CC(Sc2ncccn2)C(=O)N1c1ccccc1 (centres undefined),-2.5%,62.7%,?,-1.3%,-5.8%
Cc1nc(N2N=C(c3ccc(Cl)cc3)CC2c2ccco2)sc1C(=O)N(C)C (centres undefined),25.1µM*,95.2%,-3.0%,16.0%,15.2%
CN(CCOC(=O)c1ccccc1)Cc1ccccc1,21.6%,42.9%,7.2%[59 µM],1.3%,1.7%
CCN(CC)C(=O)Cn1ccc(NC(C)=O)nc1=O,6.8%,32.8%,4.7%,3.6%,-8.8%
CC(=O)c1c(C)nc(-c2ccc(OCC(=O)Nc3cccc(C)c3C)cc2)n1O,-7.0%,2.0%,-8.7%[59 µM],-25.7%,?
Cc1cc(C(F)F)n2nc(C(=O)Nc3sc4c(c3C#N)CCC4)nc2n1,?,?,50.1µM*,-22.4%,?
Cc1nn(C)cc1/C=N/NC(=S)Nc1ccccc1,25.1µM*,-28.3%,?,?,-34.3%
Cc1ccc(NC(=O)CSc2nnc3nc(C)cc(C)n23)cc1,nt,59.1%,-1.1%[59 µM],-5.5%,8.8%
COC(=O)CSC1=C(C#N)C(=O)NC2(CCCCC2)S1,25.1µM*,?,?,?,-36.4%
COc1cccc(CNC(=O)COC(=O)CNC(=O)c2ccc(-c3ccccc3)cc2)c1,nt,37.0%,-10.9%[2.33 µM],11.5%,9.0%
SMILES,Sfp PPTase inh,HP1b chromo inh,G9a block,JMJD2A Tudor inh,BAZ2B inh
O=C(NN=C1CCN(Cc2ccccc2)CC1)c1cc(Br)ccc1O,27.5%,31.2%,?,-8.8%,-2.3%
Cc1ccsc1C(=O)Nc1ccccc1N1CCCC1,nt,6.1%,18.9%[0.501 µM],-23.4%,-35.6%
O=S(=O)(NCc1cccnc1)c1ccc2ccccc2c1,-0.4%,-0.7%,12.8%,2.8%,3.0%
CCC1(C)Cc2c(sc3nc(NC)n(C)c(=O)c23)CO1 (centres undefined),?,31.4%,31.6µM*,?,?
COc1ccc(N2CCN(C(CNC(=O)c3ccc(OC)c(OC)c3)c3cccnc3)CC2)cc1 (centres undefined),nt,25.0%,-30.3%[59 µM],-26.3%,-7.3%
CCN(CC)C(=O)c1ccc2c(=O)n(CCOC)c(=S)[nH]c2c1,-25.0%,38.9%,44.7µM*,17.8µM*,?
O=C1OC(Nc2ccc3c(c2)OCO3)c2ccccc21 (centres undefined),56.2µM*,?,?,50.1µM*,39.8µM*
CCOc1ccc(NC(=O)Cn2ncc3ccccc32)cc1,7.5%,32.1%,-7.9%,10.0%,4.2%
CC(=C/c1ccccc1)/C=N/NC(=O)CSc1nc(C)cc(C)n1,11.8%,37.0%,9.9%[59 µM],-15.8%,-7.1%
O=C(CP(=O)(c1ccccc1)c1ccccc1)N/N=C/c1cc(Br)cc(Br)c1O,12.2%,37.3%,29.0%[59 µM],-29.8%,5.4%
O=C(COC(=O)CCNS(=O)(=O)c1cccs1)Nc1cc(C(F)(F)F)ccc1Cl,nt,28.8%,-10.3%[2.33 µM],11.1%,12.6%
C[C@H](CO)N1C[C@H](C)[C@@H](CN(C)S(=O)(=O)c2ccc(F)cc2)Oc2ccc(NC(=O)NC3CCCCC3)cc2C1=O,nt,44.9%,nt,-7.9%,nt
CC(NC(=O)CCc1nnc(C2(c3ccc(Cl)cc3)CCC2)o1)C1CC1 (centres undefined),17.5%,33.2%,5.3%,0.7%,0.7%
OCCNC(=S)Nc1ccc2c(c1)OCCO2,-6.8%,30.4%,nt,-7.8%,-2.6%
CC(=O)Nc1cccc(C(=O)/C=C/c2ccco2)c1,14.1µM*,5.8%,14.1µM*,-11.9%,-2.0%
COC(=O)C1=C(O)/C(=C\c2sccc2C)N=C1C,5.5%,12.3%,17.1%,-4.3%,-21.7%
O=C(Nc1ccccc1-c1ccccc1)c1ccco1,8.4%,33.6%,18.3%[59 µM],-0.6%,8.7%
COc1ccc(-c2ccc(/C=N/NC(=O)c3cccnc3)o2)c([N+](=O)[O-])c1,-23.9%,27.5%,7.1%[59 µM],?,-4.5%
O=C(N/N=C/c1ccc(N2CCCCC2)o1)c1ccccc1[N+](=O)[O-],?,-10.3%,11.2µM*,?,-8.6%
